Screening results (PubChem BioAssay)
BAZ2B inh – blocks human BAZ2B; Q9UIF8; AlphaScreen BAZ2B-H3K14Ac peptide displacement; Potency, µM (top dose mostly 114 µM), without a hit: at the top dose activity change, negative = inhibition, most hits filed as inhibitors; 360,000 tested, 4.4% active; AID 504333; note: % is set by controls: 0 for no effect and ±100 for the full control effect; nearly all actives have a fitted effect of over 60% in size
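AlphaScreen luminescence quantifies BAZ2B engagement of H3K14Ac peptide; the protein and biotinylated peptide are both at 50 nM final, buffer PBS pH 7.4 with 0.01% Tween-20, all steps at room temperature.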
JMJD2A Tudor inh – JMJD2A Tudor domain (human) inhibition | Potency, µM (series often up to 114 µM), for inactives: top-dose activity change, negative = inhibition, actives largely listed as inhibitors | AlphaScreen JMJD2A-Tudor / H3K4me3 peptide binding | AID 504339 | O75164 | 390,000 tested, 4.4% active; note: % is set by controls: 0 for no effect and ±100 for the full control effect; nearly all actives have a fitted effect of over 50% in size
G9a block – G9a (human) methyltransferase inhibition. G9a H3K9 monomethylation, AlphaScreen, 2 h. Potency, µM (doses to about 102 µM), inactives show at the top dose activity, negative = inhibition, usual class: inhibitors. 350,000 tested, 8.8% active. AID 504332; note: % is set by controls: 0 for no effect and ±100 for the full control effect; nearly all actives have a fitted effect of over 75% in size
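G9a (20 nM) was preincubated 15 min with compound, then reacted 2 h at room temperature with 500 nM biotin-H3K9 peptide and 20 µM SAM. Monomethyl-H3K9 detected by AlphaScreen using anti-H3K9me1 antibody.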
L3MBTL1 inh – blocks human L3MBTL1; Potency, µM (top dose mostly 57.1 µM), inactives show at the top dose activity, negative = inhibition, usual class: inhibitors; Q9Y468; AlphaScreen L3MBTL1–H3K9me1 peptide binding; 230,000 tested, 0.66% active; AID 485360; note: % is set by controls: 0 for no effect and ±100 for the full control effect; nearly all actives have a fitted effect of over 60% in size
Target sequence (Q9Y468 whole entry, looked up): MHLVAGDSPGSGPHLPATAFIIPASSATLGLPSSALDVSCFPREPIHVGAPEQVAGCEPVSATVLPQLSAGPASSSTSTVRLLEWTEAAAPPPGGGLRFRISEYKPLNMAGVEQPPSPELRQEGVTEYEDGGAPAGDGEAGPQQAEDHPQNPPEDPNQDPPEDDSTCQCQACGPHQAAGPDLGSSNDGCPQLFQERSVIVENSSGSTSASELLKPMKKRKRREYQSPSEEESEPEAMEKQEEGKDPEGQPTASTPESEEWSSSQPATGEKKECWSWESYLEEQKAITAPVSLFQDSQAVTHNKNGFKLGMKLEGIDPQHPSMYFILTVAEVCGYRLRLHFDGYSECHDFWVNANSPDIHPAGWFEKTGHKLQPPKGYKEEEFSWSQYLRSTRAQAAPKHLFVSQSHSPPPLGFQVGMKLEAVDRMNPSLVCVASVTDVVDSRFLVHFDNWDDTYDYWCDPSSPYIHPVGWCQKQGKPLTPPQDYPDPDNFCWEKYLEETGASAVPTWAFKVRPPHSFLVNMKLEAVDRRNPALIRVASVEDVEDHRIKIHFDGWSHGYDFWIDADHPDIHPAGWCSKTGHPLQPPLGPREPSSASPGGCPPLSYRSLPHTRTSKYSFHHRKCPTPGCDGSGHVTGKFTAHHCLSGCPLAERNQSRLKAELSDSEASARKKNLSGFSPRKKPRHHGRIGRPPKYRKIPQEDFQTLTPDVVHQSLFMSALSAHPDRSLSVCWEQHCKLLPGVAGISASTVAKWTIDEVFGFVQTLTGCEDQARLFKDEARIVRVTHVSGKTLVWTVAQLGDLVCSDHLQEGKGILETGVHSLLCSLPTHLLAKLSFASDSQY
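Displacement of a biotinylated histone H3(1-15) peptide monomethylated at Lys9 (75 nM) from L3MBTL1 (50 nM) was measured by AlphaScreen after a 30 min room-temperature compound incubation; cefsulodin titration served as intraplate control.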
HP1b chromo inh – inhibitors of HP1-beta chromodomain binding to methylated histone tails. AID 540317. 390,000 tested, 0.56% active. AlphaScreen HP1-beta / biotin-H3K9me3 peptide binding. P83916. Potency, µM (titrated, usually from 114 µM), inactives show at the top dose activity change, negative = inhibition, most hits filed as inhibitors; note: nearly all actives have a fitted effect of over 70% in size
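AlphaScreen: HP1-beta (50 nM) preformed 30 min with biotin-H3(1-18)K9me3 peptide (50 nM) in PBS pH 7.4, 0.01% Tween-20. Compound added for 30 min at RT, then streptavidin donor/nickel chelate acceptor beads (10 ug/mL) for 30 min.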
* marks the source's active call; other numbers are inactive results; ? = inconclusive; . = not tested or not shown; ! = repeats disagree; [ ] = dose if it differs, or a comment. Sampled rows, rich in hits. Any-hit rate of the full collection: about 11%. Calls come from the whole dose curve; as a rule, active = well fitted inhibition curve with a large enough effect; inconclusive = small, poorly fitted or top-dose-only effect; inactive = no such curve, though single readings can be large or run the other way. Potency is the fitted concentration of half-maximal effect.

SMILES | BAZ2B inh | JMJD2A Tudor inh | G9a block | L3MBTL1 inh | HP1b chromo inh
O=C(NCc1ccccn1)c1cccc(S(=O)(=O)NCc2ccccc2)c1 | 56µM* | -13% | 15% | -4% | 45%
COc1ccc(/C=C2/C(=O)ON=C2C)cc1Cl | -31% | -27% | 16µM* | . | -5%
Cc1cccc(-c2nnn3c2nc(NCc2ccccc2)c2ccccc23)c1 | 0% | -14% | 6%[59 µM] | . | 31%
CN(CC(=O)Nc1cccc(F)c1)C(=O)c1ccc(-c2ccc(Cl)cc2)o1 | ? | ? | 35µM* | . | 6%
CCC(=O)OCCNc1cc(Sc2nc3ccccc3s2)c2nonc2c1[N+](=O)[O-] | -33% | -34% | 2µM* | . | ?
COc1ccccc1NC(=O)N(C1CCCC1)C1CCN(C(C)=O)CC1 | 9% | -5% | 40µM* | 11% | 24%
COc1ccc(-c2cc(C(=O)Nc3ccn(Cc4ccc(C)cc4)n3)no2)cc1OC | 1% | -14% | 7%[59 µM] | . | 15%
Cc1c(Cl)cccc1NC(=O)C(=O)NCCc1csc(-c2cccc(F)c2)n1 | 1% | -10% | -1%[59 µM] | . | 14%[57 µM]
CSc1nc(N(CCO)CCO)c2sc3nc(-c4ccco4)c4c(c3c2n1)CCC4 | ? | -35%[11.4 µM] | 13µM* | 2.5µM* | 11µM*
CCN1CCN(CCCN(Cc2cccs2)C(=S)Nc2ccccc2C)CC1 | 0% | -4% | -35% | 8% | 30%
Cc1noc(C)c1-c1ccc2ncnc(NCc3ccc(C(F)(F)F)o3)c2c1 | . | -25% | . | . | .
O=C(N/N=C/c1ccc[nH]1)c1cc2ccccc2cc1O | 40µM* | ? | 79µM* | . | -2%
Cc1ccc(NC(=O)COc2cccc(/C=C3\SC(=S)N(CCC(=O)O)C3=O)c2)cc1Cl | 45µM* | -32%[11.4 µM] | 2%[59 µM] | . | -5%
CN(C)c1cc2c(cc1NC(=O)c1ccccc1Cl)n(C)c(=O)n2C | 50µM* | -13% | -24% | . | 17%
COc1ccc(C(NCC(=O)NC(C)c2ccc(Cl)cc2)c2ccccc2)cc1 (stereo unspecified) | 79µM* | 25µM* | 6%[2.33 µM] | . | ?
CCN(CC)/[N+]([O-])=N/Oc1cc(O/N=[N+](\[O-])N(C)C)c([N+](=O)[O-])cc1[N+](=O)[O-] | . | ? | . | . | -5%
COc1ccc(NC(=O)CN(C)C(=O)Cn2cnc3c2c(=O)n(C)c(=O)n3C)cc1 | 12% | -10% | 21%[2.33 µM] | 10% | 20%
C[C@H]1CN([C@@H](C)CO)C(=O)Cc2cc(NC(=O)C3CC3)ccc2O[C@H]1CN(C)Cc1ccc(Oc2ccccc2)cc1 | . | ? | . | -13% | 8%
Cc1cc(-n2c(C)cc(C(=O)CN3C(=O)C(=O)N(C)C3=O)c2C)no1 | . | -12% | . | 4% | 19%
CCC(CO)Oc1cc(NCc2ccc(OC)cc2)c2ncn(C(C)C)c2c1 (stereo unspecified) | ? | -36% | -4%[0.501 µM] | -7% | -7%
Cc1cc(C)c(Cn2cnc3nc4c(cc3c2=O)CCCC4)c(C)c1 | -15% | -21% | 0%[59 µM] | . | 11%[57 µM]
CC(=O)Nc1nc(N2C(=O)c3ccccc3C2=O)n(-c2ccccc2)n1 | ? | 79µM* | ? | 33%[11.4 µM] | 55%
COc1ccccc1NC(=O)c1cc2cc(Br)ccc2cc1O | 50µM* | ? | ? | . | 4%
N#CC1=C(N)Oc2cc(N)ccc2C1c1cccnc1 (stereo unspecified) | -2% | -12% | 6% | 1% | 17%
O=C(O)c1ccc(-c2sc(Nc3ccccc3)n[n+]2-c2ccccc2)cc1 | ? | 45µM* | . | 13% | -8%
SMILES | BAZ2B inh | JMJD2A Tudor inh | G9a block | L3MBTL1 inh | HP1b chromo inh
O=[N+]([O-])c1ccccc1CN1CCN(Cc2c[nH]c3ccccc23)CC1 | 50µM* | 10µM* | 32µM* | 1% | ?
Cc1ccc(C)c(Cn2cnc3ccccc3c2=O)c1 | 6% | -11% | 2%[59 µM] | . | 19%
COc1nccnc1NS(=O)(=O)c1ccc(N=Cc2c(C)[nH]n(-c3ccccc3)c2=O)cc1 | ? | -21% | 56µM* | -11% | 8%
CC(C)CCn1nnnc1C(c1ccccc1)N1CCN(C)CC1 (stereo unspecified) | 7% | -3% | 1%[12.7 µM] | . | 57%
CC1CCCN(CCCOc2ccccc2-c2ccccc2)C1 (stereo unspecified) | 40µM* | 1.1µM* | 11µM* | -2%[11.4 µM] | ?
Fc1ccc(Nc2nc(SCc3cccc(F)c3)nc3ccccc23)cc1 | 29% | 24% | 33%[59 µM] | . | 69%
CN(CC(=O)Nc1ccc(F)cc1F)S(=O)(=O)c1cccc2nsnc12 | . | -13% | 2%[59 µM] | . | 16%
CC1(C)CC(=O)C2=C(C1)OC(N)=C(C#N)C2C#Cc1ccccc1 (stereo unspecified) | ? | -25% | 14µM* | -6% | 42%
O=C(Nc1cc(Cl)cc(Cl)c1)c1coc(=O)c(Br)c1 | 56µM* | -32% | 50µM* | ? | -11%
O=C(O)c1ccc(Cl)c(NC(=S)NC(=O)c2ccccc2[N+](=O)[O-])c1 | -1% | -3%[57.1 µM] | 32µM* | . | -1%
COc1ccc(C(=O)NCc2ccc3c(c2)CCN3C(=O)c2ccncc2)cc1 | -4% | -21% | 1%[59 µM] | . | -8%
CCOc1[nH]c(/N=C/c2ccc(OC)cc2)c(C#N)c1C#N | . | 25µM* | . | . | ?
CCOC(=O)CN(C(=O)CSc1nnc(-c2ccncc2)n1CCCN(C)C)c1ccccc1 | 50µM* | ? | 2.8µM* | 3%[11.4 µM] | ?
CC(Cc1ccc(O)c(O)c1)C(C)Cc1ccc(O)c(O)c1 (stereo unspecified) | . | 22µM* | . | . | ?
C#CCOCCOCCOCCNc1nc(N2CCN(C(=O)[C@H](CCCN=C(N)N)n3cc(C(N)[C@H](C)CC)nn3)CC2)nc(N2CCN(C(=O)[C@H](CCCN=C(N)N)n3cc(C(N)[C@@H](C)CC)nn3)CC2)n1 (stereo partly specified) | . | 79µM* | . | -1% | 3%
O=[N+]([O-])c1cnc(Sc2ccncn2)s1 | -20% | -22% | 10µM* | 6% | -2%
CSc1ccccc1C(=O)Nc1c(C)cccc1C | -12% | -4% | 28µM* | 2% | 28%
CCC(=O)N1c2nc(C(C)C)nn2C2(CCCCC2)[C@@H]2CCCC[C@@H]21 | -3% | -14% | 1%[59 µM] | . | 38%
O=C(CNC1CCCC1)Nc1ccc(N2CCCCCC2)cc1 | 22µM* | 2.8µM* | 5.6µM* | -24% | 40µM*
COc1ccccc1CNC(=O)CN1N=C(c2ccccc2)CCC1=O | 4% | -6% | -3%[59 µM] | . | 44%
CCOc1ccc(-c2cc(-c3nc(-c4ccc(C)cc4)no3)[nH]n2)cc1 | 2% | -19% | 12%[59 µM] | . | 32%
CCOC(=O)C1CCN(S(=O)(=O)Cc2ccc(Cl)cc2)CC1 | 5% | -15% | 21%[59 µM] | -11% | 15%
Cc1ccc2nc(SCC(=O)Nc3ccc(F)c([N+](=O)[O-])c3)[nH]c2c1 | ? | -31% | ? | -6% | -3%
CCN(CC)c1ccc(/C=N\N2CCN(Cc3ccc(C)cc3)CC2)cc1 | 18µM* | 22µM* | 7.1µM* | ? | 20µM*
COc1ccccc1OCCCCOc1ccccc1C(C)=O | 24% | 40% | ? | 23% | 98%
CCOC(=O)C1CCN(Cc2c(O)ccc3ccccc23)CC1 | 13% | -4% | 3.5µM* | -14% | 28%
